The text below walks through data of PubChem BioAssay.

Test [1] deals with Human papillomavirus type 1a protein E7 (residues 44-93). The experiment in a line: HPV1a E7 fragment binders on microarrays, primary screen, biochemical, small-molecule microarray, residues 44-93, 635 nm fluorescence (AID 1108).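 Also: E7 fragment applied at 1 µg/mL in TBST for 1 h at 4 C; score combines spot fluorescence with its signal to noise ratio.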 To be noted: small-molecule microarray binding, fluorescence 635 nm; higher = more signal.
Test [2] can be described thus: modulators of HCV replicon luciferase signal, primary screen, HCV replication inhibitor project, Huh7 cells, luciferase reporter (AID 1109).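 Also: huh7 hepatoma cells harbouring a luciferase neomycin HCV replicon reporter; luciferase luminescence as measure of HCV replicon replication; test concentration not given here.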 To be noted: 48 h, higher = more signal.
The target of test [3] is Left-right determination factor 2 (Homo sapiens) (UniProt O00292). The experiment in a line: LEFTY2 binders on small-molecule microarrays, primary screen, biochemical, small-molecule microarray, 635 nm fluorescence scan (AID 1110). The note with it: LEFTY2 binding, higher = more signal.
The target in test [4] is Calmodulin-1 (Homo sapiens) (UniProt P0DP23). The experiment in a line: CALM1 binders on microarrays, EGTA buffer, profiling panel, biochemical, small-molecule microarray, Cy5-labelled CALM1 (AID 1111).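 Also: labelled calmodulin applied in Tris saline Tween buffer holding calcium plus EGTA and DTT.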 The note with it: Cy5-CALM1 binding fluorescence, higher = more signal.
Test [5] shares this target. The experiment in a line: calcium-bound CALM1 binders on microarrays, profiling panel, artefact control for SMM control-protein annotation, biochemical, small-molecule microarray, Cy5-labelled CALM1, plus calcium (AID 1112).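 Also: score merges spot fluorescence with signal to noise from triplicate slides.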 To be noted: Cy5-CALM1 binding fluorescence, higher = more signal.
A short description of test [6]: small-molecule microarray binders of probe aWnt5a, primary screen, biochemical, biotinylated probe, 635/667 nm fluorescence (AID 1113).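 Also: score merges 667 nm fluorescence intensity with signal-to-noise per printed feature.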 The note with it: higher = more signal.
Test [7] can be described thus: small-molecule microarray binders of probe aShh, primary screen, biochemical, biotinylated probe, 635/667 nm fluorescence (AID 1114).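 Also: probe is biotin-labelled aShh protein from a stem cell growth factor screen; measures binding of labelled protein to compounds printed on the slide; score merges feature fluorescence at 667 nm with signal-to-noise.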 The note with it: higher = more signal.
The nature of test [8]: small-molecule microarray binders of probe aNog, primary screen, biochemical, biotinylated probe, 635/667 nm fluorescence (AID 1115).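 Also: probe is biotinylated aNog protein used at 0.15 µg/mL for 1 h at 4 C; z-score combines 667 nm fluorescence of each spot with its signal to noise.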 To be noted: higher = more signal.
The target in test [9] is Torsin-1A-interacting protein 1 (Homo sapiens) (UniProt Q5JTV8). The experiment in a line: LAP1 binders from COS7 cell lysate, primary screen, small-molecule microarray, 635/667 nm fluorescence (AID 1116). The note with it: COS7-hLAP1 lysate binding, 635 nm fluorescence, higher = more signal.
For test [10], the target named is Alpha-bungarotoxin (Bungarus multicinctus) (UniProt P60615). The experiment in a line: alpha-bungarotoxin binders on microarray, profiling panel, artefact control for SMM control protein annotation, biochemical, small-molecule microarray, Alexa647 label, 635/667 nm fluorescence (AID 1117). The note with it: alpha-BTX-A647 binding fluorescence, higher = more signal.

Each structure is given as a SMILES string.

Alpha-bungarotoxin (Bungarus multicinctus), sequence (P60615 whole entry, looked up): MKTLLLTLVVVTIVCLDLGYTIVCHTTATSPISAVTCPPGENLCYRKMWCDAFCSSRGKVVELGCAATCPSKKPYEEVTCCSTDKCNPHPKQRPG
Left-right determination factor 2 (Homo sapiens), sequence (O00292 whole entry, looked up): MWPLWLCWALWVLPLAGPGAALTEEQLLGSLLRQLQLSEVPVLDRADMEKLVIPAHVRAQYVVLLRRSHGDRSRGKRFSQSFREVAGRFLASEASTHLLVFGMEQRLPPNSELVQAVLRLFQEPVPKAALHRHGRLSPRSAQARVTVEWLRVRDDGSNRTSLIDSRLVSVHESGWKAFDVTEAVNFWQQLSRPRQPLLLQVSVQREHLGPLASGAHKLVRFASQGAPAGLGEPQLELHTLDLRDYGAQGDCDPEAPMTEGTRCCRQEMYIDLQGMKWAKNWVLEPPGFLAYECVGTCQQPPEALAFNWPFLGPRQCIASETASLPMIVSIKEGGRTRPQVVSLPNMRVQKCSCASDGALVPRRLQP
Torsin-1A-interacting protein 1 (Homo sapiens), sequence (Q5JTV8 whole entry, looked up): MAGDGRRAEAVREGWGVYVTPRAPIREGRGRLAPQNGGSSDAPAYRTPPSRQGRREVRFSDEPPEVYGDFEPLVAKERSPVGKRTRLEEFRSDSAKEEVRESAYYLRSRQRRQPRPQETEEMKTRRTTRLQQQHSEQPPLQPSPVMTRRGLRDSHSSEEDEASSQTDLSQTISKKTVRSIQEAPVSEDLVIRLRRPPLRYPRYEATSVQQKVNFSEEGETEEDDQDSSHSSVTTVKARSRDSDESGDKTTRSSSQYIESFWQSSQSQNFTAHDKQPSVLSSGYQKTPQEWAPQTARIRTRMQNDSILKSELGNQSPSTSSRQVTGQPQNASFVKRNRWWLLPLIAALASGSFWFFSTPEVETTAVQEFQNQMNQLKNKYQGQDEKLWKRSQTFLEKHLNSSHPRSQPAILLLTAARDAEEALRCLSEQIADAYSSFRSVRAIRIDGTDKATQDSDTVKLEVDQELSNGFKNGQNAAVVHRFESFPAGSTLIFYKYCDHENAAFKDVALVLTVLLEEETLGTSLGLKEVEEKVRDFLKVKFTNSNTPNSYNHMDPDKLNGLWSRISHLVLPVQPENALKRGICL

In the case of `CO[C@@H]1COC(=O)[C@H](COCc2ccccc2)NC(=O)CC=C[C@@H](C)[C@H](OC)COC(=O)[C@H](COCc2ccccc2)NC(=O)CC=C[C@H]1C`, the composite z-score in test [1] was -0.417; in [3], 0.644; in test [4] it was -0.409; in test [5], -1.01; in [6] it was -0.0927; in [7], -0.0626. In addition, the composite z-score in [8] was -0.349; in test [9] it was -0.217; in [10] it was -0.774. The z-score in test [2] was -0.0527.
`NC(=O)NCC#Cc1ccc2c(c1)[C@]1(C(=O)N2)[C@H](C(=O)N2CCCCCCC2)[C@H]2C(=O)O[C@H](c3ccccc3)[C@H](c3ccccc3)N2[C@@H]1c1ccccc1OCCO`: the composite z-score in test [1] was determined as 1.37; in test [3], 1.46; in test [4], 2.99; in test [5], 1.69; in test [6], 1.31; in test [7] it was 2.38. Besides, the composite z-score in [8] stood at 2.29; in test [9], 5.01; in test [10], 2.63. Besides, in [2], the z-score is -1.54.
For `O=C1C2C=CC(C(O)C#Cc3ccccc3)N(Nc3ccccc3)C2C(=O)N1c1ccccc1` (stereo not given), the composite z-score in test [1] is -0.369; in test [3], -0.365; in test [4], 0.482; in test [5], 0.373; in test [6] it was -0.096; in test [7], -0.16. Also, the values for the composite z-score in test [8], in [9] and in [10] were 0.839, 0.945 and 0.472, respectively. In test [2], this molecule gave a z-score of -0.049.
On to `CCN1C(C)=C(C(=O)OC)[C@@H](c2ccccc2)N2C(=O)[C@](O)(C(=O)OC)[C@@H](c3ccccc3)C(C(=O)c3ccccc3)=C12`, for which the composite z-score is 0.474 in test [1]; 0.499 in test [3]; 0.0865 in [4]; 0.0844 in test [5]; -0.0685 in test [6]; 0.166 in [7]. The composite z-score in test [8] was 0.158; in test [9], 0.653; in test [10], 0.232. Besides, the z-score in test [2] is -1.15.
Take `COC(=O)Cn1c(C(=O)N2CCCC2)cc2c1C[C@H]1CN(C(=O)c3ccccc3)[C@@](Cc3ccccc3)(C(=O)OC)[C@@H]21`: the composite z-score in test [1] was 0.225; in test [3] it was -0.0875; in [4] it was 0.79; in test [5], 0.589; in test [6], -0.006; in [7], 0.0639. In addition, the composite z-score in test [8] is -0.374; in [9], 0.261; in test [10], 0.236. In test [2], this molecule registered a z-score of -1.02.
Turning to `COCCOC(=O)N1C(=O)[C@@]2(c3cc(C#CCCO)ccc31)[C@H](c1ccc(O)cc1)N1[C@H](c3ccccc3)[C@H](c3ccccc3)OC(=O)[C@H]1[C@@H]2C(=O)Nc1nc2ccccc2s1`, the composite z-score in test [1] is 1.37; in test [3] it was 0.704; in test [4], 0.207; in test [5] it was -0.567; in test [6], -0.0256; in test [7], -0.167. Further, the composite z-score in test [8] was -0.223; in test [9], 0.234; in test [10], 1.46. In addition, the z-score in test [2] was 0.688.
Take `COC(=O)[C@@]1(Cc2ccccc2N=[N+]=[N-])N=C(c2ccc(OCCCO)cc2)O[C@H]1c1ccccc1CN=[N+]=[N-]`: the composite z-score in test [1] is 0.403; in test [3], -0.417; in test [4], 0.559; in test [5], 0.0128; in [6] it was -0.0758; in test [7], -0.136. In addition, the composite z-score amounted to 1.01 in [8], 0.889 in [9] and 1.28 in [10]. Moreover, the z-score in [2] is -3.35.
With `CCCC=C(CCC)[C@@H](NS(=O)(=O)c1ccc(-c2ccccc2)cc1)c1ccc(C(=O)OC)cc1`, the composite z-score in test [1] is 0.17; in test [3], 0.0185; in test [4] it was 0.601; in [5], 0.581; in [6], -0.104; in test [7], 0.0796. The composite z-score in test [8] was 0.119; in [9] it was 0.756; in test [10] it was -0.214. This molecule had a z-score in test [2] of -1.35.
Consider `CCN1C(C)=C(C(=O)OC)[C@@H](c2ccccc2)N2C(=O)[C@@]3(C(=O)OC)O[C@@]12[C@@H]1C(=O)N(C)C(=O)[C@@H]13`, for which the composite z-score in test [1] is -0.592; in test [3], 0.72; in [4], 0.439; in [5] it was -0.686; in [6], -0.0882; in [7], -0.283. For the same molecule, the figures for the composite z-score in test [8], in test [9] and in test [10] were 0.372, 0.426 and 1.19, respectively. In addition, in test [2], the z-score is -0.0304.
In the case of `C=CCC(OC(C)=O)[C@@H]1[C@@H](N(Cc2cccc3ccccc23)C(=O)Cc2ccc(F)cc2)c2cc(OCCCO)ccc2N1C(=O)Cc1ccc2ccccc2c1` (stereo not given in full), the composite z-score in [1] was -0.28; in [3], -0.368; in test [4], -0.571; in test [5], 0.158; in test [6], -0.0179; in test [7], -0.326. In addition, the composite z-score in [8] was 0.0129; in test [9] it was -0.148; in test [10], 0.983. Further, the z-score in [2] amounted to 0.874.
With `O=C1O[C@@H](c2ccccc2)[C@@H](c2ccccc2)N2[C@@H](c3ccc(O)cc3)[C@]3(C(=O)Nc4ccccc43)[C@@H](C(=O)N3CCN(c4ncccn4)CC3)[C@H]12`, the composite z-score in [1] was 0.746; in test [3], -0.389; in [4] it was 0.874; in test [5] it was 1.09; in [6] it was -0.105; in [7], 0.182. Also, the composite z-score in [8] is 0.0486; in test [9] it was 0.0398; in [10] it was 1.16. In test [2], the z-score is -1.91.
`CCC#CCN(Cc1ccccc1Br)[C@H](/C=C/c1ccccc1)[C@@H](O)Cc1ccccc1`: the composite z-score in test [1] is -0.0687; in [3], -0.635; in test [4], -0.481; in [5] it was 0.402; in [6] it was -0.152; in [7] it was -0.138. The composite z-score is -0.326 in [8], -0.613 in test [9] and -0.0441 in [10]. Besides, the z-score in [2] is -2.58.
For `CO[C@@H]1COC(=O)CC=C[C@H](C)COC(=O)[C@H](Cc2ccccc2)NC(=O)CC=C[C@H]1C`, the composite z-score in test [1] is -0.416; in [3] it was 1.31; in test [4] it was -1.59; in [5], -2.38; in test [6], -0.288; in test [7], 0.0048. For the same molecule, the composite z-score in test [8] was -0.547; in [9], -0.0955; in test [10], -1.36. Moreover, the z-score in test [2] is 1.06.
Consider `CO[C@]12C=C(Br)[C@@H](C[C@@H]1c1ccccc1)[C@@]1(CO1)C2=O`, for which the composite z-score in [1] is -0.468; in test [3], 0.36; in [4], -0.264; in test [5], -0.533; in test [6] it was -0.0125; in test [7], -0.0146. The results for the composite z-score in test [8], in [9] and in test [10] were 0.0256, -0.161 and -0.3, respectively. The same molecule had a z-score in [2] of -2.97.
For the molecule `COCCOC(=O)N1C(=O)[C@@]2(c3cc(C#CC4=CCCCC4)ccc31)[C@H](C(=O)NC[C@H](O)c1ccccc1)[C@H]1C(=O)O[C@H](c3ccccc3)[C@H](c3ccccc3)N1[C@@H]2c1ccc(OCCO)cc1`, the composite z-score in [1] was 1.41; in test [3] it was 0.537; in [4] it was 0.774; in test [5], -0.206; in test [6], 0.0115; in [7], -0.279. Also, the results for the composite z-score in test [8], in test [9] and in test [10] were 0.165, 1 and 1.28, respectively. In [2], this molecule showed a z-score of -2.08.
In the case of `C#C[C@H](O[Si](C#Cc1ccccc1)(C(C)C)C(C)C)c1ccccc1`, the composite z-score in test [1] was -0.285; in [3] it was -0.962; in test [4], -0.226; in test [5], 0.418; in [6], -0.162; in test [7], -0.154. In addition, the composite z-score in [8] is -0.333; in test [9] it was -0.246; in [10], 0.821. In test [2], this molecule returned a z-score of -0.733.
As to `COC(=O)C1=C(C)N(Cc2ccccc2)c2c(C(=O)OC)c(C(=O)OC)c(C(=O)OC)c(=O)n2[C@@H]1c1ccccc1`, the composite z-score is -0.316 in test [1]; 0.431 in test [3]; 1.61 in [4]; 0.141 in test [5]; -0.0806 in [6]; -0.221 in [7]. Further, the composite z-score in [8] is -0.0286; in test [9], 0.812; in test [10] it was 0.732. The z-score in test [2] is 0.0883.
